Screening data deposited in PubChem by National Center for Advancing Translational Sciences (NCATS).
LASV entry inh: blocks Lassa virus binding to or entry into cells. Lassa virus pseudotype entry inhibition, cell reporter. hit rate 1.2% among 300,000. Potency, µM (doses to about 37.9 µM), actives largely listed as inhibitors. AID 540256; calls by dose curve; tested in HEK293 cells; note: nearly all actives have a fitted effect of over 50% in size
Marburg entry inh: Marburg virus entry inhibition; Marburg virus pseudotyped entry inhibition, cell reporter; Potency, µM (series often up to 37.8 µM), most hits filed as inhibitors; hit rate 1.8% among 300,000; AID 540276; calls by dose curve; tested in HEK293 cells
Cycloheximide cs: counter-screen hit for Shiga toxin inhibitors, cycloheximide; max response, %; cell reporter, cycloheximide protein synthesis inhibition counterscreen; AID 2314; hit rate 12% among 300,000; in the data active = max response mostly above about 13%, no sharp cut-off; inactive = mostly below about 14%; note: read at 38.3 µM for the half of the compounds with a filed dose
Shiga toxin inh: blocks Shiga toxin action in Vero cells | AID 2315 | hit rate 9.2% among 290,000 | Vero cells, Shiga toxin protein synthesis inhibition reporter | inhibition, % at 38.7 µM; in the data active = inhibition mostly above about 28%, no sharp cut-off; inactive = mostly below about 43%
A number is an active result; i = inactive; ? = inconclusive; nt = no result shown; + = active, no number; ! = not confirmed by another sample. Most compounds without a hit are left out; they make up all but 12% or so of the library.

SMILES | LASV entry inh | Marburg entry inh | Cycloheximide cs | Shiga toxin inh
COc1ccc(C2Nc3ccccc3C(=O)N2c2ccccc2)cc1CN1CCOCC1 (stereo not drawn) | i | i | i | i
COC(=O)c1ccc2c(c1)SC1=C(CCCC1=O)N2 | i | i | 21 | +
Clc1ccc(-c2csc(N3CCC(c4ccccc4)C3)n2)cc1 (stereo not drawn) | ? | i | i | 95
CCN(CC)CCCN1C(=O)C(O)=C(C(=O)c2ccco2)C1c1ccc(OC(C)C)cc1 (stereo not drawn) | ? | i | 22 | i
Cc1ccccc1Cn1ccc(NC(=O)c2onc(C)c2Cl)n1 | nt | nt | 28.6 | 75.9
O=C1NC(=S)NC1=Cc1ccccc1O | i | i | nt | nt
Cc1cc(C)nc(SCc2ccc([N+](=O)[O-])cc2)n1 | i | ? | i | i
O=C(O)c1cc(-c2cccc(Cl)c2)nc2nc(N3CCCCC3)sc12 | i | i | i | i
c1ccc2[nH]c(SCCN3CCOCC3)nc2c1 | i | i | 20 | i
O=C(O)c1ccc(N/N=C/c2cn(Cc3ccc(F)cc3)c3ccccc23)cc1 | nt | i | 29 | 70
CC(=O)N/C(=C\c1ccccc1)C(=O)OC(C)C(=O)c1ccccc1 (stereo not drawn) | i | i | nt | nt
CCC(=O)Nc1ccc(-c2cc3ccccc3oc2=O)cc1 | ? | ? | 38 | 107
CC1(C)C=C(c2ccc(C(=O)O)s2)CC(C)(C)N1 | i | i | i | i
Cc1ccc(C)c(/C=C/C(=O)c2ccccc(=O)c2O)c1 | ? | ? | 111 | 52
Cc1ccc(-c2nnn(CC(=O)NC3CC4CCC3C4)n2)cc1 (stereo not drawn) | i | ? | 11.6 | i
Cc1cccc(Cc2nnc(CCC(=O)N(C)CCc3ccccc3)o2)c1 | i | ? | 48 | 61
Cc1cc(NC(=O)CN2C(=O)NC3(CCC(C)CC3)C2=O)no1 (stereo not drawn) | i | i | i | i
COc1ccc(C(=O)Nc2cccc(NC(=O)c3ccc(OC)c(OC)c3)n2)cc1OC | nt | nt | 22 | 39
COc1ccc(-c2nnn(CC(=O)c3ccc4c(c3)OCCO4)n2)cc1OC | ? | ? | 16.1 | i
CC(=O)c1ccc(N2C(=O)N(Cc3cc(C)ccc3C)c3ccccc3S2(=O)=O)cc1 | i | nt | nt | nt
Cn1c(=O)c2sccc2n(Cc2ccccc2)c1=O | i | i | i | i
CC(C)NC(=O)NC(=O)COC(=O)c1cc(S(=O)(=O)N2CCCCC2)ccc1N1CCOCC1 | nt | nt | 12 | 44
NC(=S)N=Nc1c(O)[nH]c2ccccc12 | ? | i | i | i
CN(C)CCCN(CCCNC(=O)/C=N\O)Cc1ccccc1 | nt | i | nt | nt
O=C(CSc1nc2ccccc2[nH]1)c1c[nH]c2ccccc12 | i | i | 29 | 72
SMILES | LASV entry inh | Marburg entry inh | Cycloheximide cs | Shiga toxin inh
COC(=O)CC1C(=O)NCCN1C(=O)c1ccccc1 (stereo not drawn) | ? | i | i | i
CCOC(=O)CSc1nc(-c2ccc3c(c2)OCO3)ccc1C#N | i | i | 52 | 78
COc1ccc(C(=O)Nc2ccc(OC)c(OC)c2)cc1 | i | ? | 33 | 63
C/C(=N\Nc1ccccc1[N+](=O)[O-])c1ccccc1O | i | ? | 41 | 90
Cc1ccc(NC(=O)c2ccco2)cc1C | i | ? | 37.1 | 83.9
Cc1ccc(NC(=O)Cc2ccccc2)c(C)c1 | nt | nt | i | i
Cc1ccccc1-c1ccc(Nc2ccc(N3CCOCC3)cc2)nn1 | i | i | 29.4 | i
COc1cc(OC)c2cc(C(=O)N/N=C/c3cccc(OC)c3O)[nH]c2c1 | ? | 4.47µM | i | i
CC1CCN(S(=O)(=O)c2cccc(C(=O)NNC(=O)c3ccco3)c2)CC1 | i | i | i | i
COc1cc2c(cc1OC)[C@@H]1O[C@](CCCCN3C(=O)c4ccccc4C3=O)(C2)OC2=C1C(=O)CC(C)(C)C2 | nt | i | nt | nt
COc1ccc(/C(N)=N/OC(=O)c2ccc3c(c2)OCO3)cc1OC | ? | ? | i | i
O=C1/C(=C/c2ccccc2)CCCc2ccccc21 | ? | i | 63.2 | 95.7
COc1ccc(CCNC(=O)c2ccc(Cl)nc2)cc1 | nt | i | i | i
CC(CCc1ccccc1)NS(=O)(=O)c1ccc(Cl)c(C(=O)O)c1 (stereo not drawn) | i | i | i | i
CCOc1ccc(/C=N/OCC(=O)Nc2ccc(OCc3ccccc3)cc2)cc1OC | i | ? | 17.4 | i
Cc1ccc(NC(=S)/C(=C(\[O-])c2ccc(C)c([N+](=O)[O-])c2)[n+]2ccccc2)cc1C | nt | i | 70.5 | 149.2
CC(C)Cn1c(SCc2nc3ccccc3c(=O)[nH]2)nc2ccccc2c1=O | i | i | i | i
Oc1ccc(Cl)cc1C1=NNC(c2cc(Br)cc3c2OCOC3)C1 (stereo not drawn) | ? | ? | i | i
COc1ccc([C@]23Cc4cc(OC)c(OC)cc4C(O2)c2c(c4ccccc4oc2=O)O3)cc1 | nt | nt | i | i
O=C(COc1ccccc1Cl)Nc1ccc(-c2nc3ccccc3s2)cc1 | i | nt | 38 | i
COc1ccc(NC(=O)c2cccc(NC(=O)C(C)C)c2)c([N+](=O)[O-])c1 | i | ? | 22 | 22
CC(=O)c1c(C)[nH]c(C(=O)Nc2ccc(C)cc2Br)c1C | ? | ? | 24.8 | 66.0
Cn1c(=O)c2c(nc(CN3CCN(c4ccccc4)CC3)n2Cc2c(F)cccc2Cl)n(C)c1=O | ? | ? | i | i
O=C(O)CCNC(=O)C12CC3CC(CC(C3)C1)C2 | i | i | i | i
CCC(=O)Nc1ccccc1C(=O)OC(c1ccccc1)c1ccccc1 | i | i | i | i
SMILES | LASV entry inh | Marburg entry inh | Cycloheximide cs | Shiga toxin inh
Cc1cc(C(=O)CSc2ncnc3ccccc23)c(C)n1C1CC1 | i | i | nt | nt
COC(=O)[C@H](CC(C)C)NC(=O)Nc1ccc2c(c1)OCCO2 | i | i | 33 | 93
COc1ccc(NC(=O)c2cc(=O)c3ccccc3o2)cn1 | i | ? | i | i
COc1cccc(/C=N/Nc2ccccc2C(=O)O)c1O | nt | nt | 47.3 | 64.1
CCc1ccc2c(c1)C1(NN=C(c3cccc4ccccc34)S1)C(=O)N2 (stereo not drawn) | nt | nt | i | 47.6
CC(=O)Nc1sc(N/N=C\c2ccc(O)cc2)nc1-c1cccs1 | nt | nt | 27 | 68
CC(CNS(=O)(=O)c1ccc(Cl)cc1)n1cncn1 (stereo not drawn) | i | i | i | i
O=c1c2ccccc2ncn1CCOc1ccccc1[N+](=O)[O-] | nt | nt | 25.8 | i
Cc1sc2nc(SCC(=O)C(C)(C)C)n(Cc3ccco3)c(=O)c2c1C | 8.2µM | ? | i | i
COc1cccc(NC(=S)/C(=C(\[O-])c2ccc(C)c([N+](=O)[O-])c2)[n+]2ccccc2)c1 | i | i | 39.4 | 51.5
O=C(NCc1ccc2c(c1)OCO2)c1ccc2c(c1)OCCO2 | i | ? | i | 18
Cc1ccc(/C=N/NC(=O)c2ccc(Cn3cc([N+](=O)[O-])cn3)o2)cc1 | i | i | i | 21
Fc1ccccc1CSc1nc2ncccc2[nH]1 | i | i | 45 | 63
CC(=O)Nc1ccc(CNc2ncnc3ccc(-c4c(C)noc4C)cc23)cc1 | nt | nt | i | i
O=C(Cn1nnc2ccccc2c1=O)N[C@H](C(=O)O)c1ccccc1 | nt | nt | i | i
NS(=O)(=O)c1cc(C(=O)OCC(=O)c2ccc3c(c2)OCCO3)ccc1Cl | nt | nt | 40 | 59
Cc1cccc(N2CCc3c2nc2ccccc2c3N)c1 | i | ? | 16.7! | 26.9!
COc1ccc(NC(=O)Nc2ccc(F)c(F)c2)c(OC)c1 | i | ? | 14.0 | i
Cc1ccc(C)c(NC(=O)Cc2csc(-c3ccccc3)n2)c1 | i | ? | i | i
COc1cccc(NC(=O)Nc2ccc3c(c2)nnn3C)c1 | i | i | 32 | 59
S=C(NN=C(C1CC1)C1CC1)Nc1ccccc1 | ? | i | 34 | 43
